Inconclusive results are not listed. Calls of active or inactive are those of the source.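 How the source made its calls, unless noted: active means response below a set limit, under 55% cells CD8-positive and vesicle-bound, and CD8 cells' 90th-percentile brightness under 279; inactive means the rest.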

A word on the inhibition: it is the change of the read-out against control, counted positive when it falls.

Assay [1] is described as follows: yeast TOR pathway RPL19A-GFP modulators, primary screen, cell-based, S. cerevisiae, multiplex flow cytometry (AID 1862; in the data active means percent of DMSO control GFP below about 86%;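 further: lower values mimic rapamycin by blocking the RPL19A rise seen in DMSO cells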). The following applies: S. cerevisiae RPL19A-GFP strain, flow cytometry fluorescence, 3 h; at 10 µM; stronger effect = lower value. (A flow cytometer gives signals particle by particle.)
A short description of assay [2]: modulators of MEP2-GFP levels in yeast, primary screen, S. cerevisiae, multiplex flow cytometry (AID 1867;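 active means GFP response, as percent of the DMSO control, above the screen-wide mean plus 3 SD, about 139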;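 further: median GFP channel fluorescence of barcode-gated MEP2-GFP cells measured by flow cytometry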). The following applies: S. cerevisiae MEP2-GFP strain, 3 h, at 10 µM, stronger effect = higher value, 100% means same as DMSO wells.
Assay [3] can be described thus: modulators of CIT2-GFP expression in yeast, primary screen, S. cerevisiae, GFP fusion, multiplex flow cytometry (AID 1870;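 active means percent response above a set limit, the screen-wide mean plus 3 SD, cut at about 130% in these data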;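 further: barcoded CIT2-GFP strain pooled with four other GFP strains with rapamycin as positive control; median GFP fluorescence per well over plate mean of DMSO wells so 100% = DMSO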). To be noted: 3 h, at 10 µM, stronger effect = higher value.
Assay [4] is described as follows: modulators of LAP4-GFP expression in yeast, primary screen, S. cerevisiae, multiplex flow cytometry (AID 1873;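 active means GFP signal, as percent of the solvent control, above the screen mean plus 3 SD, about 149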). The following applies: 3 h, at 10 µM, stronger effect = higher value.
The nature of assay [5]: modulators of AGP1-GFP expression in yeast TOR pathway, primary screen, cell-based, multiplex flow cytometry, S. cerevisiae (AID 1887;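 active means GFP signal above the screen-wide mean plus 3 SD, that is over about 124.5% of the solvent control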;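 further: AGP1-GFP fusion strain of S. cerevisiae within a five-strain barcoded multiplex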). To be noted: 3 h, at 10 µM, stronger effect = higher value.
The nature of assay [6]: inhibitors of CD8+ T cell-vesicle binding, pilot screen, LFA-1/ICAM-1 modulator project, MLPCN validation set, flow cytometry (AID 2523).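 On vesicle binding response: mean PE anti-B7-1 fluorescence of CD8+ cells relative to row control; 100% = QL9-loaded vesicles with DMSO vehicle in the same plate row.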 To be noted: 2C mouse CD8+ T cells, at 7 µM, stronger effect = lower value; double positive events: measured here: CD8+/vesicle+ event percentage.
Assay [7] addresses Integrin beta-1 (Homo sapiens) + Integrin alpha-4 (Homo sapiens) (UniProt P13612+P05556). Kind of assay: inhibition of HUTS-21 binding to VLA-4, pilot screen, VLA-4 allosteric modulator project, U937 cells, HUTS-21 mAb, flow cytometry, validation set (AID 2674;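 active means inhibition above 50%, about 3 SD of the validation set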;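 further: antibody binding induced by the VLA-4 ligand LDV present at three times its Kd; 0% = LDV ligand with antibody and no compound and 100% = antibody without LDV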). To be noted: HUTS-21 LIBS mAb binding, at 6.7 µM, stronger effect = higher value, binding induced by LDV ligand.
The nature of assay [8]: superoxide lowering in aged yeast cells, pilot screen, validation compound set (AID 2706;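 active means superoxide response below 65% of plate, a cut near 3 SD across the whole screen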;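 further: yeast exposed to compound for one week at 30 degrees C before staining; 100% = mean of all compound wells on the same plate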). The following applies: S. cerevisiae aging, superoxide DHE fluorescence; at 10 µM; stronger effect = lower value.
The target in assay [9] is Beta-adrenergic receptor kinase 1 (Homo sapiens) (UniProt P25098). Kind of assay: GRK2 binders displacing RNA aptamer, biochemical, validation, human GRK2, bead flow cytometry (AID 488806;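 active means aptamer binding inhibition above 30%, about 3 SD of noise from non-fluorescent compounds; inactive means inhibition at or below 30%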). To be noted: bead-bound GRK2, FAM-aptamer displacement, at 10 µM, stronger effect = higher value.
Chain of Beta-adrenergic receptor kinase 1 (Homo sapiens) (P25098 whole entry, looked up): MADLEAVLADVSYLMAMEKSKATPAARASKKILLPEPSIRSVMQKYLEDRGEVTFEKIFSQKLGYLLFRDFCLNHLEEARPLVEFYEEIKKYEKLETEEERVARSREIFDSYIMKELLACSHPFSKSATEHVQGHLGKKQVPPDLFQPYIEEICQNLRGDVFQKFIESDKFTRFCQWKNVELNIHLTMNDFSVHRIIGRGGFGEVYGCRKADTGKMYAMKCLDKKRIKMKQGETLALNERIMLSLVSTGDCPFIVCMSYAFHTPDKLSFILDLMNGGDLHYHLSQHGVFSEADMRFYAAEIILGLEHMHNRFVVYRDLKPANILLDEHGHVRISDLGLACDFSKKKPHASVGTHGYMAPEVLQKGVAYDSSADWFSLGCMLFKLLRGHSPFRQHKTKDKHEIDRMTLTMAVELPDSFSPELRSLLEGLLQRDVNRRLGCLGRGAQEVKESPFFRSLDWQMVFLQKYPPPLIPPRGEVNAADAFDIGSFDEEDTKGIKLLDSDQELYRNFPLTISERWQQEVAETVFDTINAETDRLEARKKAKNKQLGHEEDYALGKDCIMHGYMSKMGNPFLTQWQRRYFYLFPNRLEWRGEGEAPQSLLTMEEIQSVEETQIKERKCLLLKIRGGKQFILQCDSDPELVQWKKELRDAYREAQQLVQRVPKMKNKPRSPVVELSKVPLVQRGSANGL
In assay [10] the target is Beta-2 adrenergic receptor (Homo sapiens) (UniProt P07550). Kind of assay: beta2AR agonists driving receptor internalization, pilot screen, cell-based, FAP fluorogen, flow cytometry, validation set (AID 504459;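 active means percent response above 42, roughly 3 SD of non-fluorescent test compounds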;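 further: agonist-driven loss of surface beta2AR via internalization measured by FAP dye flow cytometry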). The following applies: Am2.2-beta2AR cells, FAP surface receptor flow cytometry; at 10 µM; stronger effect = higher value.
Chain of Beta-2 adrenergic receptor (Homo sapiens) (P07550 whole entry, looked up): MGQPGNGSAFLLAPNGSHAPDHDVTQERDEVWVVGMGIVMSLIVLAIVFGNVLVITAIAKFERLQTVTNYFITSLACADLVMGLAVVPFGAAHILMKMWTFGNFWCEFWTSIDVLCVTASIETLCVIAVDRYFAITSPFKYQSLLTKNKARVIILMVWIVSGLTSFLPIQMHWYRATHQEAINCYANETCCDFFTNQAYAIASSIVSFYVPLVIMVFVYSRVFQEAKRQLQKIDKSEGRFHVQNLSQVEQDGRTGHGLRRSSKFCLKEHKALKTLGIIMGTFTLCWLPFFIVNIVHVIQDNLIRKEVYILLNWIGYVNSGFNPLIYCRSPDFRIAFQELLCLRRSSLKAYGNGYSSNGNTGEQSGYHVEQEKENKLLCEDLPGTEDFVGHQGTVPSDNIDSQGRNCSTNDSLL
Assay [11] deals with AP-2 complex subunit beta (Homo sapiens) (UniProt P63010). Kind of assay: inhibitors of arrestin peptide binding to AP2, pilot screen, biochemical, validation set, GST-AP2 beads, flow cytometry (AID 504541;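 active means inhibition above 54%, about 3 SD of non-fluorescent compounds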;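 further: AP2 carries R879A mutation and is captured from E. coli lysate; bead-bound FITC arrestin peptide fluorescence measuring arrestin peptide binding to AP2; 0% = DMSO wells and 100% = excess unlabeled arrestin peptide control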). The following applies: FITC arrestin peptide, at 10 µM, stronger effect = higher value, AP2 beta2 appendage fragment, R879A mutant.
Chain of AP-2 complex subunit beta (Homo sapiens) (P63010 whole entry, looked up, the tested form may be a part, one chain of several): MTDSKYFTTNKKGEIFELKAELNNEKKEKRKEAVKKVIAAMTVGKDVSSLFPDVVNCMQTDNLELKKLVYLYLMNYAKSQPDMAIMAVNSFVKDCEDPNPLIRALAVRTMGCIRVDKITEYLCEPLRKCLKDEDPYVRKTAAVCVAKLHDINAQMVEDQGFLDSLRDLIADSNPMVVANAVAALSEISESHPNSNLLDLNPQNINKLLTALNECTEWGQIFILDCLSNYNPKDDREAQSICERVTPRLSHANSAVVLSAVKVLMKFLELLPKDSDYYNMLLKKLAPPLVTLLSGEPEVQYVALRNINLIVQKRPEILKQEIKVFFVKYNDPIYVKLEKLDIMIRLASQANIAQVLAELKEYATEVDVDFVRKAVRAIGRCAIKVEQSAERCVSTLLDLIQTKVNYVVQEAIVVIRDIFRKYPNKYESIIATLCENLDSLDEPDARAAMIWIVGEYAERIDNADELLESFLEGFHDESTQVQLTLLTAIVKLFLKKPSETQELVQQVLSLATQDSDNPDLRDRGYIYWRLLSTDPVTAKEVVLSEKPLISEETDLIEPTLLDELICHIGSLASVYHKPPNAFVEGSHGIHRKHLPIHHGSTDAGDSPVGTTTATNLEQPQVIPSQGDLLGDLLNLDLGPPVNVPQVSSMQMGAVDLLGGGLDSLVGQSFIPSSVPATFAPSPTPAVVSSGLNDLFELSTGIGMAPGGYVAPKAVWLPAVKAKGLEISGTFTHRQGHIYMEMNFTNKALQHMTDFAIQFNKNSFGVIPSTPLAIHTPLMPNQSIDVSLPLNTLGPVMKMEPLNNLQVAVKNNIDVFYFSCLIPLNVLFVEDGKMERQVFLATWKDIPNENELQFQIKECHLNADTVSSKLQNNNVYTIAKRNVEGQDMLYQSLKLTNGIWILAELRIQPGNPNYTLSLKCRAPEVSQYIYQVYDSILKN
Assay [12] is described as follows: yeast V-ATPase proton transport modulators, S. cerevisiae, pHLuorin, HTS validation (AID 504600; in the data active means response above about 15%;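 further: plate controls were DMSO for no effect and reference compound for full effect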). To be noted: S. cerevisiae pHLuorin cytosolic pH, at 10 µM, stronger effect = higher value.
Assay [13] concerns anti-desmoglein-3 scFv antibody binding to human DSG3. Kind of assay: inhibitors of anti-DSG3 scFv binding to DSG3, pilot screen, biochemical, validation compound set, bead-based, flow cytometry (AID 588368;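 active means binding below the plate cutoff, the plate median minus 3 SD, with a reading above zero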;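 further: signal is the median channel fluorescence of bead-bound GFP antibody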). To be noted: Protein G beads, DSG3-Fc, scFv-GFP binding, at 10 µM, stronger effect = lower value.
Assay [14] is described as follows: inhibitors of fungal efflux pumps CDR1, CDR2, MDR1, pilot screen, validation compound set, multiplex, phenotypic (AID 588506;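 active means efflux inhibition above 0.42, the validation set average plus 4 SD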;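 further: Nile Red retained in cells so higher fluorescence means more efflux inhibition; 0 = negative control wells and 1 = enniatin B 25 µM full block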). The following applies: S. cerevisiae pump-expressing triplex, Nile Red efflux flow cytometry; at 10 µM; stronger effect = higher value; the pumps come from Candida albicans.
The target in assay [15] is ATP-binding cassette sub-family B member 6 (Homo sapiens) (UniProt Q9NP58). Description: ABCB6 transporter inhibitors, pilot screen, K562-ABCB6 cells, flow cytometry, validation set (AID 588550;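 active means inhibition above the screen-wide mean plus 3 SD, about 51%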;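 further: 0% = DMSO wells and 100% = benzethonium chloride 70 µM positive control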). To be noted: K562-ABCB6 porphyrin accumulation, 1 h, at 10 µM, stronger effect = higher value.
Chain of ATP-binding cassette sub-family B member 6 (Homo sapiens) (Q9NP58 whole entry, looked up): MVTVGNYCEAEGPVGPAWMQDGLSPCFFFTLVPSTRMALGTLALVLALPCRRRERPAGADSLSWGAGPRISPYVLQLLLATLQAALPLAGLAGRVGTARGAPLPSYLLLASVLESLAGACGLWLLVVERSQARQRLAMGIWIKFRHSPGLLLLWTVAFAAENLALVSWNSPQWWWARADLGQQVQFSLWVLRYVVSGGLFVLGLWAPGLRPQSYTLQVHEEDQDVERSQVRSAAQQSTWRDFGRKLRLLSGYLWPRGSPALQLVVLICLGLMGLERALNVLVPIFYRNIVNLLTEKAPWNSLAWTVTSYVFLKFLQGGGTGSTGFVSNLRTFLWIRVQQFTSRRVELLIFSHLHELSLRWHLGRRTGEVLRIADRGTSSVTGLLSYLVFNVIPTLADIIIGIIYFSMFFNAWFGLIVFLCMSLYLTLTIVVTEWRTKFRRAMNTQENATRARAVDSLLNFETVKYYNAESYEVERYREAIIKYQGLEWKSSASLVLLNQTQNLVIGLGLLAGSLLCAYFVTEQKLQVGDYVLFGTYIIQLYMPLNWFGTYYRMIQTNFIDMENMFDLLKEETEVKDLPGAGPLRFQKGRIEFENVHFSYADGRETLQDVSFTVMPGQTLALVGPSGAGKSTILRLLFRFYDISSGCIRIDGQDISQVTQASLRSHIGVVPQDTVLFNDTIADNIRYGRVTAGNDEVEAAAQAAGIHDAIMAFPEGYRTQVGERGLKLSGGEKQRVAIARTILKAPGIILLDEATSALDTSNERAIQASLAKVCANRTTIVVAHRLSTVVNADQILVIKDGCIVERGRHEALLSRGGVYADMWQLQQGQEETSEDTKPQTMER
Assay [16] can be described thus: promoters of myeloid differentiation in arrested cells, primary screen, cell-based, GFP/MAC1 double positive, flow cytometry, validation set (AID 588685;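 active means differentiation response of at least 50%, scaled between solvent and reference control, from cells with both markers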;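 further: compound exposure lasts four days before antibody staining and flow analysis; 0% = DMSO wells and 100% = 5 µM fulvestrant positive control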). The following applies: ER-HoxA9 marrow cells, stronger effect = higher value, normalized: vehicle 0, fulvestrant 100.

Chain of Integrin beta-1 (Homo sapiens) + Integrin alpha-4 (Homo sapiens) (P05556 whole entry, looked up): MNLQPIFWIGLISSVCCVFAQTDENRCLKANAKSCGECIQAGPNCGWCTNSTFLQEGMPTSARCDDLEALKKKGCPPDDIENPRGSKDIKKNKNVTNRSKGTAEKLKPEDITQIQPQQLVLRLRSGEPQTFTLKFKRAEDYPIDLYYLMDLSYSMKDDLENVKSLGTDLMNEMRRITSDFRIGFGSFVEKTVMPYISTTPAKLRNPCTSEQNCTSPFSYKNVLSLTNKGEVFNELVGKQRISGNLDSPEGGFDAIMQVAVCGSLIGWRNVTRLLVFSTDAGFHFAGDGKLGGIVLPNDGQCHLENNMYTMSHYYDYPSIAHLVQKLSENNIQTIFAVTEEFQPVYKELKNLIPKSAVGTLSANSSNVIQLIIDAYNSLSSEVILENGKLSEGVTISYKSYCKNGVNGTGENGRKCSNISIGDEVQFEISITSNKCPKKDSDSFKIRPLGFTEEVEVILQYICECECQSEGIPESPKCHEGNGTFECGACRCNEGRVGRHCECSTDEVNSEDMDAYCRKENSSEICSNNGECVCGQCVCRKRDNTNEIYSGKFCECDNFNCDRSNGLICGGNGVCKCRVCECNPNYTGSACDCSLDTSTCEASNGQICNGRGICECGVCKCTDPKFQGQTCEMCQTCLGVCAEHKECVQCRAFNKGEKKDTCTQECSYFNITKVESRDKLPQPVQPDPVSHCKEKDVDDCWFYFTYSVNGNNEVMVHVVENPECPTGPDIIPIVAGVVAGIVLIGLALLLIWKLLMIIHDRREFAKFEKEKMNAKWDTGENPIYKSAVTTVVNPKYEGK
Chain of Integrin beta-1 (Homo sapiens) + Integrin alpha-4 (Homo sapiens) (P13612 whole entry, looked up): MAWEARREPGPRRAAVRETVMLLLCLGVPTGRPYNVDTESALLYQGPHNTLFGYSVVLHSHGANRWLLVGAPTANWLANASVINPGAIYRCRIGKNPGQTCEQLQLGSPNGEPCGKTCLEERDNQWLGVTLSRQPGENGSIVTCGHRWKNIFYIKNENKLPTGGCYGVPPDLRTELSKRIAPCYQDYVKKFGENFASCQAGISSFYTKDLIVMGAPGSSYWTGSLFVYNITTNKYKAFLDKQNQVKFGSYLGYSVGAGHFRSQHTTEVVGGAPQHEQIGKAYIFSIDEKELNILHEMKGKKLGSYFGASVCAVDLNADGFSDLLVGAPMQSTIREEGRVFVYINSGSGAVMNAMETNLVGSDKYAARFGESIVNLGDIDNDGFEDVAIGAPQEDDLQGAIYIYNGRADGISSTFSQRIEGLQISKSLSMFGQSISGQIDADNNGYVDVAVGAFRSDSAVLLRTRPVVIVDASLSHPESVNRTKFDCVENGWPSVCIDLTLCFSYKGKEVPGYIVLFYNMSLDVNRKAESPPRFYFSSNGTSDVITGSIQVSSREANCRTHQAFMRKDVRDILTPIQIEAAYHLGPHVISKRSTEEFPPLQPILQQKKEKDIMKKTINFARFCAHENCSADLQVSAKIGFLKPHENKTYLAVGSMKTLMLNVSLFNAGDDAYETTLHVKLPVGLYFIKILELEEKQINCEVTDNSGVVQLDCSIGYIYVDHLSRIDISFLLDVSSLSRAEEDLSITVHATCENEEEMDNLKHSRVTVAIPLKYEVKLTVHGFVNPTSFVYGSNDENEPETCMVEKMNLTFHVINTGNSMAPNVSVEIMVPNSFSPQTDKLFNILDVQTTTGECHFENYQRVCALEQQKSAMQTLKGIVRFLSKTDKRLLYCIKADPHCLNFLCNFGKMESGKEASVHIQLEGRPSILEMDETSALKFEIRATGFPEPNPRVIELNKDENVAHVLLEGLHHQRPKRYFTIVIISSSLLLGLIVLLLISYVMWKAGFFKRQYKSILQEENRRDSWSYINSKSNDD

On to `COc1ccc(O)c(C(=O)/C=C/c2cc3ccccc3o2)c1`, for which the percent of DMSO control GFP in [1] was 95.9% (inactive). Further, the GFP response vs DMSO in assay [2] was 112% (inactive); in [4] it was 109% (inactive). Further, in assay [3], the percent response of DMSO control was 96.7% (inactive). Further, in [5], the GFP response, % of DMSO is 95.2% (inactive). The molecule also registered a double positive events in assay [6] of 59.6%. In addition, the vesicle binding response in assay [6] was 117% (inactive). The inhibition in assay [7] is -0.43% (inactive); in [11], 1.27% (inactive); in assay [15] it was 1% (inactive). The superoxide response (% of plate) in [8] was 106% (inactive). Moreover, the aptamer binding inhibition in assay [9] is 3% (inactive). For the same molecule, the response in assay [10] was 23% (inactive); in [12], 0.06% (inactive). Further, the binding (% of control) in assay [13] was 102% (inactive). Also, the efflux inhibition (fraction of control) in [14] was -0.17 (inactive). Besides, the differentiation response in assay [16] is -2.4% (inactive).

On to `C/C=C(/C(=C/C)c1ccc(O)cc1)c1ccc(O)cc1`, for which the percent of DMSO control GFP in assay [1] was 90.4% (inactive). Moreover, the GFP response vs DMSO was 135% (inactive) in assay [2] and 81.4% (inactive) in [4]. Besides, in assay [3], the percent response of DMSO control is 95.2% (inactive). Moreover, the GFP response, % of DMSO in assay [5] was 87.7% (inactive). Besides, the double positive events in assay [6] was 63.9%. Further, the vesicle binding response in assay [6] is 170% (inactive). In addition, the inhibition in assay [7] was 8.4% (inactive); in assay [11], 13.1% (inactive); in assay [15], 4% (inactive). The superoxide response (% of plate) in [8] was 91.4% (inactive). For the same molecule, the aptamer binding inhibition in [9] is 2% (inactive). Besides, the response in assay [10] was -4.98% (inactive); in assay [12], -1.75% (inactive). The binding (% of control) in [13] is 101% (inactive). For the same molecule, the efflux inhibition (fraction of control) in assay [14] is 0.48 (active). Also, the differentiation response in assay [16] was -7.37% (inactive).

With `COc1ccc(NC(=O)C2CCCN2C(=O)OC(C)(C)C)cc1` (stereo not given), the percent of DMSO control GFP in [1] is 102% (inactive). The GFP response vs DMSO in assay [2] is 102% (inactive); in assay [4] it was 92.3% (inactive). Moreover, the percent response of DMSO control in assay [3] is 100% (inactive). The GFP response, % of DMSO in assay [5] was 99.9% (inactive). Further, the double positive events in assay [6] is 69.5%. Besides, the vesicle binding response in assay [6] is 107% (inactive). In addition, the inhibition is 2.55% (inactive) in [7], -4.29% (inactive) in [11] and 8% (inactive) in assay [15]. Also, the superoxide response (% of plate) in assay [8] was 53.3% (active). Moreover, the aptamer binding inhibition in assay [9] was 0% (inactive). For the same molecule, the response in assay [10] is -5.75% (inactive); in assay [12], -0.27% (inactive). Moreover, in assay [13], the binding (% of control) is 102% (inactive). Further, the efflux inhibition (fraction of control) in [14] is -0.38 (inactive). For the same molecule, in assay [16], the differentiation response was -5.68% (inactive).

On to `CC(C)(Oc1ccc(CCNC(=O)c2ccc(Cl)cc2)cc1)C(=O)O`, for which, in assay [1], the percent of DMSO control GFP is 106% (inactive). Also, the GFP response vs DMSO in assay [2] is 107% (inactive); in assay [4] it was 101% (inactive). In assay [3], the percent response of DMSO control was 96.6% (inactive). Further, in assay [5], the GFP response, % of DMSO was 103% (inactive). In [6], this molecule displayed a double positive events of 65.7%. Further, the vesicle binding response in assay [6] was 137% (inactive). Further, the inhibition was -8.75% (inactive) in assay [7], 23.2% (inactive) in [11] and 19% (inactive) in assay [15]. Besides, the superoxide response (% of plate) in assay [8] is 110% (inactive). For the same molecule, the aptamer binding inhibition in assay [9] was 3% (inactive). The values for the response in [10] and in [12] were -3.83% (inactive) and -4.97% (inactive), respectively. For the same molecule, in assay [13], the binding (% of control) was 93.5% (inactive). For the same molecule, the efflux inhibition (fraction of control) in assay [14] is 0.08 (inactive). Further, the differentiation response in [16] was 8.06% (inactive).

Take `Nc1ccc2cn[nH]c2c1`: the percent of DMSO control GFP in assay [1] was 104% (inactive). Further, the GFP response vs DMSO in assay [2] was 97.7% (inactive); in assay [4], 101% (inactive). Moreover, the percent response of DMSO control in assay [3] was 98.6% (inactive). In assay [5], the GFP response, % of DMSO is 102% (inactive). For the same molecule, the double positive events in [6] was determined as 60.8%. In addition, in [6], the vesicle binding response is 109% (inactive). In addition, the results for the inhibition in assay [7], in assay [11] and in [15] were -3.77% (inactive), 0.32% (inactive) and 32% (inactive), respectively. For the same molecule, the superoxide response (% of plate) in assay [8] was 109% (inactive). Further, in [9], the aptamer binding inhibition was -1% (inactive). Moreover, the response was 2.17% (inactive) in assay [10] and -2.55% (inactive) in assay [12]. Besides, in assay [13], the binding (% of control) was 102% (inactive). In addition, in assay [14], the efflux inhibition (fraction of control) was 0.265 (inactive). Further, the differentiation response in [16] was -16.3% (inactive).

These data come from PubChem BioAssay.
